Screens from PubChem.
Most compounds without a hit are left out; they make up all but 4.6% or so of the library.
Peg3 promoter: Peg3 promoter activity inhibition. 360,000 tested, 1.7% active. AID 588405. inhibition, % at 20 µM. HeLa PEG-Prom luciferase reporter, luminescence, overnight;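 active means inhibition of at least 50% at 20 µM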
KKLEB cytotox: reduces viability of KKLEB cystic fibrosis airway cells; activity change (cytotoxicity), % at 5 µM; 360,000 tested, 0.36% active; KKLEB CF airway cells viability, ATPlite luminescence, overnight; stronger effect = lower value; cells stimulated with P. aeruginosa culture filtrate;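 active means corrected activity change at or below -50% at 5 µM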
CF NFkB inh: blocks PAF-induced NF-kB reporter in cystic fibrosis cells | KKLEB NF-kB-GFP reporter, GFP fluorescence overnight | inhibition, % at 5 µM | 360,000 tested, 0.86% active | AID 588850;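 active means at least 50% inhibition at 5 µM, scaled per plate between neutral and stimulator controls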;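 further: PAF is a Pseudomonas aeruginosa culture filtrate used as stimulus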
Mdm2 MdmX PPI: human Mdm2/MdmX binding inhibition; SaOS-2 split-luciferase Mdm2/MdmX complementation, luminescence; AID 485346; 330,000 tested, 3% active; O15151+Q00987; inhibition, % at 8 µM;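 active means inhibition of at least 50% at 8 µM in the primary screen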
Target sequence (O15151 whole entry, looked up): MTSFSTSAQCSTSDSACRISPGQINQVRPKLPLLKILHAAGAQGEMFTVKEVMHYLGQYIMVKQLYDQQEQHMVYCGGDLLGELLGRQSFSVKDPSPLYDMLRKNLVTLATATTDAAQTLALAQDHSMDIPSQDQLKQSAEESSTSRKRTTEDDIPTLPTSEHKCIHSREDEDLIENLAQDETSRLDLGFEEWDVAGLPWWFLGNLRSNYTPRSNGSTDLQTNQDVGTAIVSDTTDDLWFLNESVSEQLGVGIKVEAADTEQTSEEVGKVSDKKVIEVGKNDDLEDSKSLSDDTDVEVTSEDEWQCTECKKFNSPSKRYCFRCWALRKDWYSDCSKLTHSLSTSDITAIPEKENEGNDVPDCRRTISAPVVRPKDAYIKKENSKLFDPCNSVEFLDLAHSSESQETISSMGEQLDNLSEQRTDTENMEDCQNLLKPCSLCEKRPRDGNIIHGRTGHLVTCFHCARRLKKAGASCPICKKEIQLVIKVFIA
Target sequence (Q00987 whole entry, looked up): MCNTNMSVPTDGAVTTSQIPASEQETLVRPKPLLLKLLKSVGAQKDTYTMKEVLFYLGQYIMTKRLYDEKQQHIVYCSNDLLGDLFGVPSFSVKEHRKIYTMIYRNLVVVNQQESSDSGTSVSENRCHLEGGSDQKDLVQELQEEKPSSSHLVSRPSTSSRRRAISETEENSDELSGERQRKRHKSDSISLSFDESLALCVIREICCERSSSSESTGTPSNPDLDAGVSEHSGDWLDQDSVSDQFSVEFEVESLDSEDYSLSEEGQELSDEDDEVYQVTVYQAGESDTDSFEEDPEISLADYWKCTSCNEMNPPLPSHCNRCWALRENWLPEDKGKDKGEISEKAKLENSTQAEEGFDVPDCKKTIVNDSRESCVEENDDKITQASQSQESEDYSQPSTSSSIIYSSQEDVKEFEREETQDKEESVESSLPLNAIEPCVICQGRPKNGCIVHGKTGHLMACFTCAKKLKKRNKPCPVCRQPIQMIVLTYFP
ABHD5-PLIN5 inh: blocks binding of human ABHD5 to perilipin-5; Split G. princeps luciferase complementation, luminescence, 4 h; Q00G26+Q8WTS1; inhibition, % at 4 µM; 360,000 tested, 0.78% active;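 active means inhibition above the mean inhibition across every tested compound plus 3 SD, cut at about 22% in these data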
HIF-2a block: HIF-2a inhibition | 360,000 tested, 0.72% active | inhibition, % at 18.8 µM | AID 624352 | 786-0 RCC cells HIF-2a reporter, luciferase luminescence, overnight;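 active means inhibition of the luminescence signal of 40% or more relative to plate controls, in a single-dose primary screen at 18.75 µM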
ABHD5 PLIN5 conf: confirmation of human ABHD5-PLIN5 interaction inhibitors. shares compounds with ABHD5-PLIN5 inh. biochemical ABHD5-PLIN5 interaction, luminescence. inhibition, % at 4 µM. 2,200 tested, 67% active. AID 651612; in the data active means inhibition above about 23%
HNF4 split-luc: counter-screen for ABHD5-PLIN5 inhibitors: HNF4 split-luciferase. shares compounds with ABHD5-PLIN5 inh. HNF4 dimerization, luminescence, biochemical. inhibition, % at 4 µM. 2,200 tested, 77% active. AID 651674;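 active means mean inhibition across replicate wells exceeding the computed hit threshold, cut at about 13% in these data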;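 further: light from luciferase halves that rejoin when HNF4 fusion proteins dimerize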
Of the large screens only hits and unclear results are named; the others gave an inactive call (follow-up assays come after a bar, where shown).

Cc1cc(/N=C/C=C2/N(C)c3ccccc3C2(C)C)n(CCC#N)n1	none (no result: Mdm2 MdmX PPI)
CCCCN(C)c1nc(-c2ccco2)c2c(c1C#N)CC(C)(C)OC2	ABHD5-PLIN5 inh 28.5 | ABHD5 PLIN5 conf 54.2 | HNF4 split-luc 78.7
Oc1ccc(N=Nc2ccccc2)o1	CF NFkB inh 94.8, ABHD5-PLIN5 inh 40.6 | ABHD5 PLIN5 conf 65.7 | HNF4 split-luc 68.4
Cc1ccc(N/C=C(\C2OC(=O)c3ccccc32)[N+](=O)[O-])c(C)c1 (stereo not drawn)	ABHD5-PLIN5 inh 53.5 | ABHD5 PLIN5 conf inactive | HNF4 split-luc 33.7
COc1ccccc1Cc1c(-c2ccco2)nc2ccc(C)cn12	ABHD5-PLIN5 inh 55.7 (no result: Mdm2 MdmX PPI) | ABHD5 PLIN5 conf 27.1 | HNF4 split-luc 48.0
O=C(C=Cc1ccco1)c1ccc2ccccc2c1	ABHD5-PLIN5 inh 37 (no result: Mdm2 MdmX PPI) | ABHD5 PLIN5 conf 64 | HNF4 split-luc 54
O=C(COc1ccc2c(c1)OCO2)Nc1ccccc1F	none
Cc1ccc(C)c(CC(=O)N2CCCCC2c2cc(C(=O)Nc3ccc(F)c(Cl)c3)no2)c1 (stereo not drawn)	none (no result: Mdm2 MdmX PPI)
COc1ccc(-n2c(=S)[nH]c3cc(C(=O)NCc4ccco4)ccc3c2=O)cc1OC	none
Cc1cc(Br)cn2c(Cc3ccccc3)c(-c3ccco3)nc12	ABHD5-PLIN5 inh 29.9 (no result: Mdm2 MdmX PPI) | ABHD5 PLIN5 conf 29.7 | HNF4 split-luc 45.0
Cc1ccc(-c2c(C(=O)N/N=C/c3c[nH]c4ccccc34)nnn2-c2nonc2N)cc1	none
Cc1cccc(C)c1NC(=O)C[N+](C)(C)CC(O)COc1cccc2ccccc12 (stereo not drawn)	ABHD5-PLIN5 inh 47 | ABHD5 PLIN5 conf 34 | HNF4 split-luc 17
COc1ccc(NC(=O)C2CCCCC2)cc1S(=O)(=O)N1CCOCC1	none
CCN1CCN(CC(=O)Nc2cc(C(F)(F)F)ccc2OCCOC)CC1	none
Cc1ccc(/C(C#N)=C\c2ccc(N3CCOCC3)o2)cc1	ABHD5-PLIN5 inh 87.9 | ABHD5 PLIN5 conf 62.2 | HNF4 split-luc 105.5
CC(C)NC(=O)c1cc(-c2ccco2)nn1-c1ccc(Cl)cc1	ABHD5-PLIN5 inh 36 | ABHD5 PLIN5 conf 42 | HNF4 split-luc 59
CCOC(=O)C1=C(C)NC2=C(C(=O)C(C(=O)OCC)C(c3ccco3)C2)C1c1ccccn1 (stereo not drawn)	ABHD5-PLIN5 inh 42 | ABHD5 PLIN5 conf inactive | HNF4 split-luc 17
CN1CCCC(OC(=O)c2ccc(C(C)(C)C)cc2)C1 (stereo not drawn)	none
COC(=O)c1ccc(/C=C/C(=O)c2ccc(OC)c(OC)c2)cc1	ABHD5-PLIN5 inh 33 | ABHD5 PLIN5 conf 66 | HNF4 split-luc 61
Cc1cc(SCC(=O)N2c3ccccc3NC(=O)CC2C)nc2ccccc12 (stereo not drawn)	none (no result: Mdm2 MdmX PPI)
COC(=O)c1cc(=O)n(-c2ccccc2)c(=Nc2ccccc2)s1	ABHD5-PLIN5 inh 37.8 | ABHD5 PLIN5 conf 57.4 | HNF4 split-luc 39.1
COc1cccc(NC(=O)CSc2c3c(nc4ccccc24)CCCC3)c1	ABHD5-PLIN5 inh 34 | ABHD5 PLIN5 conf 39 | HNF4 split-luc 46
O=C(NC1CCCCC1)C(c1ccccc1)n1c(=O)c(-c2ccco2)nc2ccccc21 (stereo not drawn)	ABHD5-PLIN5 inh 86 (no result: Peg3 promoter, KKLEB cytotox, CF NFkB inh, Mdm2 MdmX PPI) | ABHD5 PLIN5 conf 97 | HNF4 split-luc 54
COc1cc(C(C2C(=O)CC(C)(C)CC2=O)C2C(=O)CC(C)(C)CC2=O)ccc1O	none
CCOC(=O)c1cc(C)sc1NC(=O)CSC1=NCCS1	none
CCCCCNC(=O)C(C1CC1)n1c(=O)c(-c2cc3ccccc3[nH]2)nc2ccccc21 (stereo not drawn)	none (no result: Peg3 promoter, KKLEB cytotox, CF NFkB inh, Mdm2 MdmX PPI)
Cc1cccc(C)c1NC(=O)C(c1ccnc2ccccc12)n1c(=O)c(-c2ccco2)nc2ccccc21 (stereo not drawn)	ABHD5-PLIN5 inh 45 (no result: Peg3 promoter, KKLEB cytotox, CF NFkB inh, Mdm2 MdmX PPI) | ABHD5 PLIN5 conf 52 | HNF4 split-luc 13
O=C1c2ccccc2C(=O)N1CC(O)COc1cccc2ccccc12 (stereo not drawn)	none (no result: Mdm2 MdmX PPI)
COc1ccccc1OCCCCN1CCCCC1	none
Cc1cccc(C)c1NC(=O)C(c1ccccc1F)n1c(=O)c(-c2ccco2)nc2ccccc21 (stereo not drawn)	ABHD5-PLIN5 inh 86 (no result: Peg3 promoter, KKLEB cytotox, CF NFkB inh, Mdm2 MdmX PPI) | ABHD5 PLIN5 conf 76 | HNF4 split-luc 28
c1ccc2cc(N3CCCCC3)ccc2c1	none (no result: Mdm2 MdmX PPI)
CCOc1c(OC(C)=O)ccc(/C=C/c2ccc3cccc(OC(C)=O)c3n2)c1[N+](=O)[O-]	none
COc1ccc(C(=O)N2CCCC(c3cc(C(=O)NCc4cccnc4)no3)C2)cc1 (stereo not drawn)	none (no result: Mdm2 MdmX PPI)
CC1=C(C)/C(=N\OS(=O)(=O)c2ccc(C)cc2)C=CC1=O	Peg3 promoter 106, CF NFkB inh 72, ABHD5-PLIN5 inh 61, HIF-2a block 88 (no result: Mdm2 MdmX PPI) | ABHD5 PLIN5 conf 67 | HNF4 split-luc 96
CCCN(C(=O)c1cc(S(=O)(=O)N2CCN(CC)CC2)ccc1Cl)C1CCS(=O)(=O)C1 (stereo not drawn)	ABHD5-PLIN5 inh 25.8 (no result: Mdm2 MdmX PPI) | ABHD5 PLIN5 conf inactive | HNF4 split-luc inactive
CC(C)Oc1ccccc1C1(c2ccccc2)NC(=O)NC1=O (stereo not drawn)	none
CC(=O)Nc1ccc(C2=NNC(=Nc3ccc(S(=O)(=O)N4CCOCC4)cc3)SC2)cc1	ABHD5-PLIN5 inh 75 | ABHD5 PLIN5 conf 59 | HNF4 split-luc 79
CC1=C(C)CC(C(=O)NCc2cccc(Cl)c2)C(C(=O)O)C1 (stereo not drawn)	none
Oc1cc(NCCN2CCOCC2)cc2cccnc12	ABHD5-PLIN5 inh 51 | ABHD5 PLIN5 conf inactive | HNF4 split-luc inactive
CC(C)C[C@H]1CN([C@@H](Cc2ccc(O)cc2)CN2CCC[C@H]2CN2C(=O)C(=O)NC[C@@H]2Cc2ccc(O)cc2)C(=O)C(=O)N1CCc1ccccc1	none (no result: Peg3 promoter, KKLEB cytotox, CF NFkB inh, Mdm2 MdmX PPI)
COc1ccc(Cl)cc1NC(=O)CN(C)C(=O)c1cc2c(s1)CCC(C)C2 (stereo not drawn)	none
O=C1CCN(Cc2ccc(O)cc2)CCN1[C@H](CO)c1ccccc1	ABHD5-PLIN5 inh 47 | ABHD5 PLIN5 conf inactive | HNF4 split-luc 15
